The source of these data is PubChem BioAssay (EPA / NIEHS).

Structures are written as SMILES. Active and inactive are the calls of the source. Rule for the calls: active = hit-call score of the fitted dose curve at least 0.9, where 1 is the maximum; inactive = score below 0.9.

Sequence of Signal transducer and activator of transcription 3 (Homo sapiens) (P40763 whole entry, looked up): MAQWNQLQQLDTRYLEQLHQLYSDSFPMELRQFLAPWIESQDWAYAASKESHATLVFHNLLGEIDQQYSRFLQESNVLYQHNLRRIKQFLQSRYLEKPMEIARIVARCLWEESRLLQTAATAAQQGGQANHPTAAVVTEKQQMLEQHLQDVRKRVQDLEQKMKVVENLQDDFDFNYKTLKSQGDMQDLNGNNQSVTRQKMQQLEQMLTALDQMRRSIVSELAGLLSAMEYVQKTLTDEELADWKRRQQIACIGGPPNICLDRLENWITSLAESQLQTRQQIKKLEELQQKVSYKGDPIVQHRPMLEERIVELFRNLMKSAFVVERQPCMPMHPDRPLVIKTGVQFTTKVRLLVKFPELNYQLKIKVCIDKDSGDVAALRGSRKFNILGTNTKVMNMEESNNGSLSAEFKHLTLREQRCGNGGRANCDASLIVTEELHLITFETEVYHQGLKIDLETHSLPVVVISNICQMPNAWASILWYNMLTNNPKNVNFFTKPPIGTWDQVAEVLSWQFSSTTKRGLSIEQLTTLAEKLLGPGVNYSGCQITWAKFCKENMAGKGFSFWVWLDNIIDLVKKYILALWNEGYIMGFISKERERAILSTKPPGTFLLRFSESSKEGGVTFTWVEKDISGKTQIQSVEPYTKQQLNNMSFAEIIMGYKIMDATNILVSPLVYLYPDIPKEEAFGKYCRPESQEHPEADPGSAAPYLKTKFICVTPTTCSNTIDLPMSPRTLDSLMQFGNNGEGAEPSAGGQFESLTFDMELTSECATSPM

This experiment addresses Signal transducer and activator of transcription 3 (Homo sapiens) (UniProt P40763). The experiment can be described thus: ATG_STAT3_CIS: Attagene CIS-FACTORIAL HepG2 Assay for human Signal Transducer and Activator of Transcription 3 (STAT3) (AID 2282963). The note with it: HepG2, Attagene cis-factorial STAT3 reporter transcription; actives raise or lower the signal. As for the experimental part:
ATG_CIS is a cell-based, multiplexed-readout assay that uses HepG2, a human liver cell line, with measurements taken at 24 hours after chemical dosing in a 24-well plate.ATG_STAT3_CIS is one of 52 assay component(s) measured or calculated from the ATG_CIS assay. It is designed to make measurements of mRNA induction, a form of inducible reporter, as detected with fluorescence intensity signals by Reverse transcription polymerase chain reaction (RT-PCR) and Capillary electrophoresis technology.Data from the assay component ATG_STAT3_CIS was analyzed into 1 assay endpoint. This assay endpoint, ATG_STAT3_CIS, was analyzed with bidirectional fitting relative to DMSO as the negative control and baseline of activity. Using a type of inducible reporter, measures of mRNA for gain or loss-of-signal activity can be used to understand the reporter gene at the transcription factor-level as they relate to the gene STAT3. Furthermore, this assay endpoint can be referred to as a primary readout, because this assay has produced multiple assay endpoints where this one serves a reporter gene function. To generalize the intended target to other relatable targets, this assay endpoint is annotated to the dna binding intended target family, where the subfamily is stat protein.
Human liver HepG2 cells are transiently transfected with multiple reporter transcription units (MRTUs) in 6-well plates using FuGene 6 reagent (Roche; 3 ml FuGene/1 mg DNA). The MRTU constructs are regulated by a cis-regulating element (promoter). […] A major difference between the CIS and TRANS system is that in CIS activities of endogenous TFs are measured, whereas the TRANS assay evaluates changes in activities of exogenous, chimeric NR-Gal4 proteins. […] At the end of 24 hour incubation, total RNA was isolated using TriZol reagent (Invitrogen). The isolated RNA is then reverse-transcribed using oligo(dT) primer and Mo-MLV reverse transcriptase (Invitrogen) with DNAse I (Ambion) treatment for 30 min. The one-tenth of the produced cDNA was amplified by PCR using Taq DNA polymerase (Invitrogen) and two reporter sequence-specific primers. The PCR products were fluorescently labeled by primer extension with 6-arboxyfluorescein (6-FAM) 5'-labeled reporter sequence-specific primer (2 min at 95 C, 20 s at 68 C and 10 min at 72 C) and these products were digested with 5U of HpaI (New England Biolabs) for 2h at 37 C. The fragments were purified using Qiaquick PCR columns (Qiagen), analyzed on an ABI 3130xL genetic analyzer (Applied Biosystems) with peak positions identified by using a set of X-rhodamine (ROX)-labeled MapMarker1000 molecular weight standards (BioVentures). The raw capillary electrophoresis data was processed using Attagraph software (Attagene).
`C=CC(=O)OCCO`: the outcome was inactive.

For the compound `C=C(Cl)CCl`, the compound was called inactive.

`CC1(C)CC(=O)CC(C)(C)N1[O]`: the compound was called inactive.

In the case of `Nc1cc(Cl)cc(Cl)c1`, the compound was classed as inactive.

In the case of `CCCCCCCCCCCC#N`, the compound was classed as inactive.

`CCCCCCCCCCCCCCCC[N+](C)(C)C`: the outcome was inactive.

`C[N+](=O)[O-]`: the call was inactive.

As for `O=[N+]([O-])O`, the result was inactive.

For the compound `CC(C)[C@@H](C(=O)O[C@@H](C#N)c1cccc(Oc2ccccc2)c1)c1ccc(Cl)cc1`, the compound was classed as inactive.

For `O=C1Nc2ccc(Cl)cc2C(c2ccccc2)=NC1O` (stereo not given), the compound was called inactive.

As to `O=c1[nH]c(Cl)c(Cl)cc1Cl`, the compound was called inactive.

On to `CC(=O)c1cc2c(cc1C)C(C)(C)C(C)CC2(C)C` (stereo not given), for which the compound was classed as inactive.

As for `C=CC(=O)OCCCCOC(=O)C=C`, the outcome was inactive.

For the compound `O=c1c2ccccc2c(=O)c2c1cc(Cl)c1[nH]c3c([nH]c12)c(Cl)cc1c(=O)c2ccccc2c(=O)c13`, the compound was called inactive.

For the compound `COc1cc(OC)nc(Oc2cccc(Oc3nc(OC)cc(OC)n3)c2C(=O)O)n1`, the compound was called inactive.

On to `CC(C)(O)C#N`, for which the compound was called inactive.

As to `Nc1ccccc1C(=O)Oc1ccc2ccccc2c1`, the concentration at half-maximal activity (AC50) is 74.5 µM (active).

As for `CCCCCCC1CCOC1=O` (stereo not given), the call was inactive.

For `O=[N+]([O-])c1ccc(Cl)cc1`, the outcome was inactive.

For the compound `CCCCCc1cc(O)cc(O)c1`, the compound was classed as inactive.

Turning to `CC(C)(C)C(=O)CCl`, the result was inactive.

Consider `[Cl-].[Cl-].[Cl-].[Yb+3]`, for which the result was inactive.

Turning to `Clc1ccc(-c2ccccc2)cc1`, the call was inactive.

Take `C=CCc1ccc(OC(=O)Cc2ccccc2)c(OC)c1`: the compound was classed as inactive.

On to `CC1(C)C(=O)NC(=O)NC1=O`, for which the call was inactive.

Take `CNC(=N[N+](=O)[O-])NCC1CCOC1` (stereo not given): the compound was classed as inactive.

For `O=C(CCl)c1ccccc1`, the outcome was inactive.

In the case of `CC[N+](=O)[O-]`, the compound was called inactive.

With `CCOC(=O)COc1ccc(Cl)cc1Cl`, the compound was called inactive.

In the case of `C=CCN(CC=C)C(=O)C(Cl)Cl`, the call was inactive.

For the compound `CNC(=O)Oc1cc(C)c(SC)c(C)c1`, the result was inactive.

`O=C1C=CC(=O)C=C1`: the result was inactive.

On to `C=CC(=O)OCC(CC)CCCC` (stereo not given), for which the compound was called inactive.

`CCC[N+](=O)[O-]`: the result was inactive.

In the case of `CC(C)c1ccc(O)cc1`, the call was inactive.

For the compound `O=C(O)CCCc1ccc(N(CCCl)CCCl)cc1`, the compound was called inactive.

As for `Nc1ccccc1`, the compound was classed as inactive.

Regarding `CC(=O)C=Cc1ccccc1`, the compound was called inactive.

Consider `NNc1ccccc1`, for which the compound was classed as inactive.

Turning to `O=C=Nc1ccccc1`, the call was inactive.
